In PubChem BioAssay (NCI):
About 79,000 compounds went through this panel and 15% of them were active in at least one assay; those are over-represented in the sample as a whole. Active and inactive are the calls of the source. No stated cut-off is given here; in the data, active means growth inhibition above about 70%; inactive means the rest.

Experiment: NCI Yeast Anticancer Drug Screen. Data for the mec2-1 strain (AID 157)
Details: S. cerevisiae mec2-1 strain, at 50.0 µM (retest, dose inferred, filed as 5.0), active compounds read high
Method in brief: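 Vehicle-treated cultures served as reference for growth inhibition of compound-exposed mec2-1 yeast.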

| Compound | growth inhibition |
| --- | --- |
| O=C(O)CCCCCCCCCCOc1ccc(Cl)cc1Cl | -2% (inactive) |
| C=C(CN1CCCC1)C(=O)c1ccc(OC)cc1 | 65% (inactive) |
| CNC(=O)OCc1c(COC(=O)NC)c(-c2ccc(OC)cc2)n2c1CCC2 | 21% (inactive) |
| CCCCC(=S)N1CCN(c2ccccc2)CC1 | 12% (inactive) |
| CCN(CC)C(=S)N/N=C/c1cc(OC)ccc1O | 93% (active) |
| COc1ccc2c(c1)CN1C(CCC3c4ccccc4NC31)C2 (stereo not given) | 11% (inactive) |
| CCCCC(=O)N/N=C(\C)[C@]1(O)Cc2c(O)c3c(c(O)c2[C@@H](OC2CC(N)C(O)C(C)O2)C1)C(=O)c1c(OC)cccc1C3=O (stereo not given in full) | 97% (active) |
| C=C1C(=O)C23OC2C1CCC(=O)C1(C)CC[C@H](OC(C)=O)C(C)(C)[C@H]1CC3O (stereo not given in full) | 31% (inactive) |
| Cc1nc(N)sc1N=Nc1ccc(Cl)cc1Cl | 90% (active) |
| O=C(O)c1cc2c3ccccc3sc2c2ccccc12 | -4% (inactive) |
| COc1ccc2c(c1)C(Br)CCC(Br)C2=O (stereo not given) | -18% (inactive) |
| Cc1cc(OCCl)ccc1[N+](=O)[O-] | 32% (inactive) |
| COC(=O)c1nnc(C(=O)OC)c2c1[nH]c1ccccc12 | 48% (inactive) |
| O=S(Nc1ccccc1Br)c1ccccc1 (stereo not given) | 16% (inactive) |
| Cc1c2c(c(C)c3c1OC(C)(C)CC3)OC(C)(C)CC2 | -7% (inactive) |
| O=c1cc(CSc2ccc(Cl)cc2)occ1O | 17% (inactive) |
| Cc1ccc2c(c1)[n+]([O-])c(N)n[n+]2[O-] | 35% (inactive) |
| CC(=O)c1c2c(cc3c1CC1(C3)Cc3cc4c(c(C(=O)O)c3C1)CCC4)CCC2 (stereo not given) | 96% (active) |
| CCCCCCCCCCC(NC(C)=O)(C(=O)OCC)C(=O)OCC | 99% (active) |
| Cc1nc2c(cnn2C)cc1CCc1ccccc1 | 35% (inactive) |

| Compound | growth inhibition |
| --- | --- |
| CCc1cccc(C)c1NC(=O)C(=O)CC(=O)c1ccccc1Cl | 3% (inactive) |
| COc1nc(N)c(N=O)c(OCc2ccccc2)n1 | 98% (active) |
| O=C1O/C(=C2\OC(=O)c3ccccc32)c2ccccc21 | 0% (inactive) |
| Cc1ccc(O)c(C(C)(C)c2ccccc2)c1 | 94% (active) |
| CCOC(=O)NN(C(=O)OCC)c1ccc(N=Nc2ccc(OC)cc2)n1C | 85% (active) |
| S=C(NCc1ccccc1)[S][Sb]([S]C(=S)NCc1ccccc1)[c]1ccccc1 | 97% (active) |
| O=CCCCc1cc2c(cc1Br)CCC2 | 62% (inactive) |
| CCC(C)CNCCCCCNc1cc(OC)cc2cccnc12 (stereo not given) | 62% (inactive) |
| CNC(=O)NC(c1cc(OC)c(OC)c(OC)c1)c1cc2c(cc1O)OCO2 (stereo not given) | -8% (inactive) |
| CCCCCCCSCc1nc2ccccc2c(C)[n+]1[O-] | 98% (active) |
| Cc1[nH]c(=O)[nH]c(=O)c1CN(C)Cc1cc(Cl)cc(Cl)c1O | 55% (inactive) |
| O=C(N/C(=C\c1cccc([N+](=O)[O-])c1)c1nc2ccccc2s1)c1ccccc1 | 98% (active) |
| CC1NS(=O)(=O)N(C)C1=O (stereo not given) | 3% (inactive) |
| Cc1csc2[n+]1C(=O)/C(=C\c1ccc([N+](=O)[O-])cc1)S2 | 71% (active) |
| CC(C)c1ccc2c(c1)CCC1C(C)(C(=O)O)CCCC21C (stereo not given) | 97% (active) |
| COc1ncnc2nc(SC)[nH]c12 | -2% (inactive) |
| CCN(CC)C(=O)CCCCC(=O)OC(C)C | -2% (inactive) |
| CC(=O)O/N=C1/CCC2C3CC=C4CC(OC(C)=O)CCC4(C)C3CCC12C (stereo not given) | 93% (active) |
| Clc1ccc(CNc2ccc(Br)cc2)cc1 | 93% (active) |
| Cc1cnc(C#N)c(C#N)n1 | 8% (inactive) |

Same assay, conditions: S. cerevisiae mec2-1 strain, at 50.0 µM, active compounds read high

| Compound | growth inhibition |
| --- | --- |
| O=C(O)CCCCCCCCCCOc1ccc(Cl)cc1Cl | 99.1% (active) |
| C=C(CN1CCCC1)C(=O)c1ccc(OC)cc1 | 73% (active) |
| CNC(=O)OCc1c(COC(=O)NC)c(-c2ccc(OC)cc2)n2c1CCC2 | 74.9% (active) |
| CCCCC(=S)N1CCN(c2ccccc2)CC1 | 62.2% (inactive) |
| CCN(CC)C(=S)N/N=C/c1cc(OC)ccc1O | 73.2% (active) |
| COc1ccc2c(c1)CN1C(CCC3c4ccccc4NC31)C2 (stereo not given) | 72.3% (active) |
| CCCCC(=O)N/N=C(\C)[C@]1(O)Cc2c(O)c3c(c(O)c2[C@@H](OC2CC(N)C(O)C(C)O2)C1)C(=O)c1c(OC)cccc1C3=O (stereo not given in full) | 99.2% (active) |
| C=C1C(=O)C23OC2C1CCC(=O)C1(C)CC[C@H](OC(C)=O)C(C)(C)[C@H]1CC3O (stereo not given in full) | 100% (active) |
| Cc1nc(N)sc1N=Nc1ccc(Cl)cc1Cl | 76.4% (active) |
| O=C(O)c1cc2c3ccccc3sc2c2ccccc12 | 5.3% (inactive) |
| COc1ccc2c(c1)C(Br)CCC(Br)C2=O (stereo not given) | 56.2% (inactive) |
| Cc1cc(OCCl)ccc1[N+](=O)[O-] | 25.6% (inactive) |
| COC(=O)c1nnc(C(=O)OC)c2c1[nH]c1ccccc12 | 28.4% (inactive) |
| O=S(Nc1ccccc1Br)c1ccccc1 (stereo not given) | 24.1% (inactive) |
| Cc1c2c(c(C)c3c1OC(C)(C)CC3)OC(C)(C)CC2 | 77.2% (active) |
| O=c1cc(CSc2ccc(Cl)cc2)occ1O | 13.4% (inactive) |
| Cc1ccc2c(c1)[n+]([O-])c(N)n[n+]2[O-] | 48.4% (inactive) |
| CC(=O)c1c2c(cc3c1CC1(C3)Cc3cc4c(c(C(=O)O)c3C1)CCC4)CCC2 (stereo not given) | 79.8% (active) |
| CCCCCCCCCCC(NC(C)=O)(C(=O)OCC)C(=O)OCC | 98% (active) |
| Cc1nc2c(cnn2C)cc1CCc1ccccc1 | 3.9% (inactive) |

| Compound | growth inhibition |
| --- | --- |
| CCc1cccc(C)c1NC(=O)C(=O)CC(=O)c1ccccc1Cl | 24.7% (inactive) |
| COc1nc(N)c(N=O)c(OCc2ccccc2)n1 | 92.6% (active) |
| O=C1O/C(=C2\OC(=O)c3ccccc32)c2ccccc21 | 7.55% (inactive) |
| Cc1ccc(O)c(C(C)(C)c2ccccc2)c1 | 99.8% (active) |
| CCOC(=O)NN(C(=O)OCC)c1ccc(N=Nc2ccc(OC)cc2)n1C | 60.8% (inactive) |
| S=C(NCc1ccccc1)[S][Sb]([S]C(=S)NCc1ccccc1)[c]1ccccc1 | 88.4% (active) |
| O=CCCCc1cc2c(cc1Br)CCC2 | 70.9% (active) |
| CCC(C)CNCCCCCNc1cc(OC)cc2cccnc12 (stereo not given) | 43.9% (inactive) |
| CNC(=O)NC(c1cc(OC)c(OC)c(OC)c1)c1cc2c(cc1O)OCO2 (stereo not given) | 13.4% (inactive) |
| CCCCCCCSCc1nc2ccccc2c(C)[n+]1[O-] | 95.8% (active) |
| Cc1[nH]c(=O)[nH]c(=O)c1CN(C)Cc1cc(Cl)cc(Cl)c1O | 26.9% (inactive) |
| O=C(N/C(=C\c1cccc([N+](=O)[O-])c1)c1nc2ccccc2s1)c1ccccc1 | 98.6% (active) |
| CC1NS(=O)(=O)N(C)C1=O (stereo not given) | 15.6% (inactive) |
| Cc1csc2[n+]1C(=O)/C(=C\c1ccc([N+](=O)[O-])cc1)S2 | 56.2% (inactive) |
| CC(C)c1ccc2c(c1)CCC1C(C)(C(=O)O)CCCC21C (stereo not given) | 98.3% (active) |
| COc1ncnc2nc(SC)[nH]c12 | 99.8% (active) |
| CCN(CC)C(=O)CCCCC(=O)OC(C)C | -1.1% (inactive) |
| CC(=O)O/N=C1/CCC2C3CC=C4CC(OC(C)=O)CCC4(C)C3CCC12C (stereo not given) | 71.5% (active) |
| Clc1ccc(CNc2ccc(Br)cc2)cc1 | 85.5% (active) |
| Cc1cnc(C#N)c(C#N)n1 | 5.9% (inactive) |
